# Arbovirus inh – arbovirus infection inhibition; arbovirus infection cell-based antiviral screen; inhibition, % at 10 µM; 0.37% of 200,000 active; in the data active = inhibition above about 30%
# ROMK primary – human ROMK K+ channel modulation, primary screen; P48048; Tet-inducible ROMK, thallium flux fluorescence; actives lie on both sides; B-score at 10 µM; 2% of 130,000 active;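 active = signal ratio slope over the read window, or its plate-corrected B-score, at least 3 SD from the plate mean, either direction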;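 also: B-score of the F/F0 ratio slope over 7 to 12 s after thallium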
# Target sequence (P48048 whole entry, looked up): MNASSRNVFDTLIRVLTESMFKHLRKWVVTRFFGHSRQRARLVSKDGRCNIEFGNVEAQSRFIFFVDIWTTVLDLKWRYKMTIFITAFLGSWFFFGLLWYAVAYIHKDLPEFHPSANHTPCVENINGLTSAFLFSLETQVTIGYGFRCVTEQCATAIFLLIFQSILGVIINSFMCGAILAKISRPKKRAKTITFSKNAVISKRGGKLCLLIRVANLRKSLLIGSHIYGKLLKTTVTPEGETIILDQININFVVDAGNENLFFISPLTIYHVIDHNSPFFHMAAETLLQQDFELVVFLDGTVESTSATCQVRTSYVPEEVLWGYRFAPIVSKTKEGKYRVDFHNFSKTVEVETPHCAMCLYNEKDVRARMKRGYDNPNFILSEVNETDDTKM
# HSV replic up – HSV replication enhancement; maximum fold increase; AID 1956; 0.005% of 220,000 active; HSV replication augmentation in cells, fold increase; in the data active = maximum fold increase above about 1.5; inconclusive = no clear call, values can overlap the other calls; tested in PC3 cells
# Cl transport mod – modulates chloride dependent transport by human KCC2; KCC2 cells, thallium flux FluoZin-2 fluorescence; B-score of Tl+ flux slope (higher = more flux/activation; lower = inhibition) at 10 µM; 2.2% of 190,000 active; AID 1456; Q9H2X9;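 active = thallium flux slope and its plate-corrected score both differing from the plate sample mean at a set confidence after two filtering rounds, in either direction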;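 also: slope of fluorescence scaled to starting intensity during 10 to 20 s after thallium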
# Measles CPE – protection of cells from measles virus. protection (pct of control), % at 4 µM. Measles virus-infected cells, CPE protection, absorbance. 1.5% of 140,000 active; in the data active = protection mostly above about 24%, no sharp cut-off; inactive = mostly below about 26%
# KCC2 secondary – KCC2 (human) modulation, secondary assay | shares compounds with Cl transport mod | HEK293-KCC2, thallium flux, FluoZin2 fluorescence; active compounds read high | normalised thallium flux (F/F0 slope) at 10 µM | 15% of 3,700 active;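 active = thallium flux slope above the same plate's solvent-only control mean plus 3 SD; inconclusive = the two replicate wells disagree; inactive = no significant difference from solvent-only control wells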
# KCC2 bumet counter – thallium flux despite bumetanide block in KCC2 cells, secondary assay 3. shares compounds with Cl transport mod. HEK293-KCC2 + bumetanide/ouabain, thallium flux FluoZin2; active compounds read high. normalized thallium flux at 10 µM. 49% of 3,700 active. AID 1714;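 active = thallium entry rate above the same plate's blocked-transporter control wells by more than 3 SD; inconclusive = the two repeat wells disagree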;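 also: raw slope of fluorescence over initial fluorescence between 10 and 20 s after thallium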
# KCC2 sec2 – KCC2 (human) modulation, second secondary assay | shares compounds with Cl transport mod | HEK293-KCC2, thallium flux FluoZin2 fluorescence; actives lie on both sides; F/F0 rise rate, 10–20 s post-thallium | normalized thallium flux at 10 µM | 23% of 3,700 active;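 active = thallium flux slope more than 3 SD above or below the plate's solvent-only control mean, mostly below; inconclusive = the two repeat wells disagreed; inactive = no significant shift from solvent-only controls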;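 also: raw slope with 0.1% DMSO as baseline and bumetanide as block control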
# HEK293 Tl flux – acts in parental HEK cells, KCC2 counter-screen; HEK293 parental cells, thallium flux FluoZin2, ouabain; baseline-ratio fluorescence slope, 10–20 s after thallium; 46% of 3,700 active; thallium flux rate (normalised fluorescence) at 10 µM; AID 1716; shares compounds with Cl transport mod;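 active = thallium flux rate significantly above the same plate's solvent-only control wells, beyond their mean plus 3 SD; inconclusive = the two replicate wells gave conflicting results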
# KCC2 retest ouab – modulates human KCC2 on retest with ouabain. shares compounds with Cl transport mod. HEK293-KCC2, thallium flux FluoZin2 fluorescence; bidirectional: low = inhibitor, high = activator. raw Tl+ flux slope (below DMSO = inhibition, above = activation) at 10 µM. 48% of 3,700 active;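 active = thallium flux slope beyond 3 SD from same-plate DMSO control mean in most replicates, usually higher, sometimes lower; inconclusive = repeat tests gave conflicting results; inactive = no significant difference from controls in most replicates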;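 also: slope of initial-normalized fluorescence between seconds 10 and 20 after thallium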
# HEK counter2 – parental HEK flux effect, counter-screen 2; shares compounds with Cl transport mod; AID 1718; HEK293 parental, thallium flux FluoZin-2 fluorescence slope; thallium flux slope at 10 µM; 33% of 3,700 active;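 active = thallium flux slope above the same plate's solvent-control mean plus 3 SD in both duplicate wells; inconclusive = duplicate wells that disagreed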;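 also: run without ouabain in cells lacking the KCC2 cotransporter; slope of fluorescence scaled to its starting value between 10 and 20 s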
# Active calls of the source: *; i = inactive; ? = inconclusive; . = no result given. Hits are enriched below; roughly 4% of the tested compounds scored in any of these assays.
SMILES,Arbovirus inh,ROMK primary,HSV replic up,Cl transport mod,Measles CPE,KCC2 secondary,KCC2 bumet counter,KCC2 sec2,HEK293 Tl flux,KCC2 retest ouab,HEK counter2
N#Cc1c(Cl)nc(SCc2ccccc2)nc1-c1ccccc1,27.7,.,i,-4.91*,5.5,0.0055,0.00391,0.0236*,0.00549*,0.014*,0.00834*
O=C(c1cc2c(s1)CCCC2)N1CCN(C(=O)C2CCCO2)CC1 (centres undefined),3.6,0.549,i,.,21.8,.,.,.,.,.,.
O=c1[nH]c(CSc2nc3ccccc3s2)nc2cc(Cl)ccc12,.,0.563,i,6.25*,.,0.0107,0.0143*,0.0329,?,?,0.0114
Cc1nn(CC(=O)NCc2ccccc2)c(=O)c2ccccc12,-1.1,.,i,1.14,8.7,.,.,.,.,.,.
O=C1C2C3C=CC(CC3)C2C(=O)N1/N=C/c1c(O)ccc2ccccc12 (centres undefined),7.5,0.25,i,3.3*,.,0.00905,0.006,0.0313,0.00772,0.022,0.0105
O=C(CSc1ncccn1)NC(=O)c1ccccc1,8.1,.,i,-0.186,.,.,.,.,.,.,.
COc1ccccc1/C=C/C=N/n1c(-c2ccc(Cl)cc2)n[nH]c1=S,.,.,i,13.1*,.,0.00917,0.0226*,0.0297,0.0106*,0.0308*,?
COC(=O)c1sccc1NC(=O)Cc1ccc(Br)cc1,1.4,.,i,-0.587,17.4,.,.,.,.,.,.
O=C(O)c1ccccc1NSc1ccccc1[N+](=O)[O-],15.8,1.17,i,0.0843,.,.,.,.,.,.,.
O=C(NC(=S)Nc1ccc(Oc2ccccc2)cc1)c1ccc(Cl)cc1,-15.4,0.147,i,30.8*,20.2,0.00664,0.0224*,?,0.0163*,0.0278*,0.0137*
CCN(CC)c1ccc(NC(=O)c2ccccc2F)cc1,-8.2,.,i,-6.19*,1.9,0.0165,?,0.0289,0.00722,0.0145,0.00946
CCCCC(=O)/C=C/n1c(=S)oc2ccccc21,-42.7,1.11,i,0.041,0.5,.,.,.,.,.,.
O=C(NC(=S)NNC(=O)c1cccs1)c1ccco1,-22.0,0.44,.,3.63*,2.3,0.0183*,0.0294*,0.0377,0.0193*,0.0365*,0.0129*
CCCCCCCN1C2=NCCCN2c2ccccc21,-6.8,-1.12,i,-0.0371,.,.,.,.,.,.,.
O=[N+]([O-])c1ccc(Sc2cccc[n+]2[O-])c2nonc12,.,.,?,8.35*,.,0.00957,0.0229*,0.0295,0.0149*,0.0234,?
CC(=O)Oc1ccc2c(=O)c(-c3nc4ccccc4s3)coc2c1,-9.6,0.0968,i,0.55,.,.,.,.,.,.,.
COc1ccc(CNC(=O)COC(=O)c2ccco2)cc1,6.6,0.173,i,-0.0729,.,.,.,.,.,.,.
COc1cc(C(=O)Nc2nnc(CC(C)C)s2)c([N+](=O)[O-])cc1OC,0.9,0.0472,i,0.994,.,.,.,.,.,.,.
Cc1ccc(S(=O)(=O)NN2C(=O)/C(=C/c3cccs3)SC2=S)cc1,.,0.447,i,27.4*,.,0.00623,0.0533*,0.0495*,0.0453*,0.0514*,0.0432*
O=C(NNC(=O)c1csc(-c2cnccc2C(F)(F)F)n1)c1ccc(C(F)(F)F)cc1,.,-0.843,i,5.88*,.,?,0.0409*,0.0276,0.013*,?,?
COc1ccc2nc(SCC(=O)Nc3ccc4c(c3)OCCO4)[nH]c2c1,-1.9,.,.,-2.47*,16.1,0.00722,0.00483,0.0298,0.00735,0.0196,0.0115
COc1ccc(/C=N/NC(=S)Nc2cccc(C(=O)O)c2)cc1,-2.2,0.00121,i,-0.152,.,.,.,.,.,.,.
c1cncc(-c2nnc(SCc3cccc4ccccc34)o2)c1,-20.8,.,.,-4.29*,7.0,0.00874,0.0064,0.0289,0.00637,0.02,0.00919
COC(=O)c1c(NC(=O)CN2CCN(c3ccccc3OC)CC2)c2c(C)cccc2n1C,14.0,-0.326,i,-1.66,12.3,.,.,.,.,.,.
C#Cc1ccc([C@H]2C=C(C(=O)NCc3nc4ccccc4[nH]3)O[C@@H](OCC)[C@@H]2CCCO)cc1,.,.,i,.,.,.,.,.,.,.,.
SMILES,Arbovirus inh,ROMK primary,HSV replic up,Cl transport mod,Measles CPE,KCC2 secondary,KCC2 bumet counter,KCC2 sec2,HEK293 Tl flux,KCC2 retest ouab,HEK counter2
CCC(C)[C@H](NC(=O)Nc1ccccc1F)C(=O)O (some centres undefined),.,.,i,0.157,.,.,.,.,.,.,.
C/C(Cl)=C\Cn1c(O)c(N=NC(N)=S)c2ccccc21,3.5,1.29,i,42.1*,.,?,0.0597*,0.0619*,0.0473*,0.0581*,0.0448*
Cc1ccc(-c2ccc(S(=O)(=O)NCC3CCCO3)cc2)cc1 (centres undefined),-8.8,-0.647,i,-4.89*,.,0.00537,0.00414,0.0265*,0.00785,?,0.0112
CC1Cc2ccccc2N1C(=O)c1ccc(N2CCCCC2)c([N+](=O)[O-])c1 (centres undefined),-18.1,.,i,-4.73*,9.4,0.0106,?,?,0.00686,0.0135*,0.0101
CCCn1c(O)c(N=Nc2ccc3ccccc3n2)c2ccccc21,5.1,0.368,i,-4.99*,28.3,0.0103,0.0106*,0.0301,0.00869*,0.0208,0.0106
Cc1cccc(Oc2nc(CN3CCOCC3)nc3sc4c(c23)CCCC4)c1,-27.7,-0.485,i,-0.741,8.1,.,.,.,.,.,.
Cc1onc(-c2ccccc2)c1C(=O)NNC(=S)NC(=O)c1ccc2c(c1)OCO2,.,.,i,16*,.,0.014*,0.0343*,0.0355,?,0.0299*,?
CC(c1nccs1)N(C)C(=O)CCc1nnc(-c2ccc(-c3ccccc3)cc2)o1 (centres undefined),-14.4,-0.167,i,-1.99,.,.,.,.,.,.,.
CCCCCC(=O)Cc1cc(O)cc2c1C(=O)Oc1cc(O)c(C(=O)O)c(CCCCC)c1O2,.,.,i,-1.56*,.,?,0.00459,0.0255*,0.00797,?,0.0106
Cc1ccc(-c2csc3nc(SCC(N)=O)n(Cc4ccccc4)c(=O)c23)cc1,-4.0,0.00393,i,6.7*,16.6,0.0106,0.0214*,0.0334,0.028*,0.0258*,0.0118

# Compound activity: PubChem BioAssay, several laboratories
